High-throughput results from PubChem.
Most compounds without a hit are left out; they make up all but 2.8% or so of the library.
S16 F2sN tox: cytotoxicity in S16 Pmp22-F2sN Schwann cells. S16 Pmp22-F2sN Schwann cells viability, CellTiter-Glo, 24 h. 0.48% of 43,000 active. Potency, µM (highest dose often 57.5 µM), inactives show at the top dose activity change, negative = cytotoxicity, most hits filed as cytotoxic. AID 1508642; also: potency is read from the fitted curve at half-maximal effect; % is scaled to controls: 0 for no effect and ±100 for the full control effect; nearly all actives have a fitted effect of over 65% in size
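Used to flag compounds lowering reporter output through toxicity, this quantitative HTS measures ATP-based CellTiter-Glo luminescence in S16 Pmp22-F2sN Schwann cells after 24 h compound exposure at 37C.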
PMP22 txn prim: modulates PMP22 transcription in S16 Schwann cells; S16 Pmp22-F2sN Schwann cells (luciferase reporters placed in the Pmp22 gene), FLuc/NLuc coincidence luminescence, 24 h; Potency, µM (doses to about 57.5 µM), for inactives: at the top dose activity change, negative = inhibition, hits mostly inhibitors; 2% of 43,000 active; AID 1508649; active = clear falling dose curves in both reporters; inconclusive = both reporters move, but less clearly or upward; inactive = either reporter flat; the % is the NLuc reporter signal; also: potency is read from the fitted curve at half-maximal effect; % is scaled to controls: 0 for no effect and ±100 for the full control effect
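Rat S16 Pmp22-F2sN cells, 500-1,000/well in phenol red-free DMEM + 10% FBS, compound-treated 24 h (37C, 5% CO2). Luminescence: FLuc read, Stop&Glo added, NLuc read.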
GALC G270D act: enhancers of human galactocerebrosidase G270D mutant activity in cells. P54803. AID 1159614. 145M-Twi-hGALC-G270D cells (Twitcher mouse brain line with human GALC G270D), HMU-beta-Gal fluorescence, 48 h. 0.1% of 45,000 active. Potency, µM (titrated, usually from 57.5 µM), hits mostly activators; also: potency is read from the fitted curve at half-maximal effect; 0% is about no effect; nearly all actives have a fitted effect of over 65% in size
Target sequence (P54803 whole entry G286D): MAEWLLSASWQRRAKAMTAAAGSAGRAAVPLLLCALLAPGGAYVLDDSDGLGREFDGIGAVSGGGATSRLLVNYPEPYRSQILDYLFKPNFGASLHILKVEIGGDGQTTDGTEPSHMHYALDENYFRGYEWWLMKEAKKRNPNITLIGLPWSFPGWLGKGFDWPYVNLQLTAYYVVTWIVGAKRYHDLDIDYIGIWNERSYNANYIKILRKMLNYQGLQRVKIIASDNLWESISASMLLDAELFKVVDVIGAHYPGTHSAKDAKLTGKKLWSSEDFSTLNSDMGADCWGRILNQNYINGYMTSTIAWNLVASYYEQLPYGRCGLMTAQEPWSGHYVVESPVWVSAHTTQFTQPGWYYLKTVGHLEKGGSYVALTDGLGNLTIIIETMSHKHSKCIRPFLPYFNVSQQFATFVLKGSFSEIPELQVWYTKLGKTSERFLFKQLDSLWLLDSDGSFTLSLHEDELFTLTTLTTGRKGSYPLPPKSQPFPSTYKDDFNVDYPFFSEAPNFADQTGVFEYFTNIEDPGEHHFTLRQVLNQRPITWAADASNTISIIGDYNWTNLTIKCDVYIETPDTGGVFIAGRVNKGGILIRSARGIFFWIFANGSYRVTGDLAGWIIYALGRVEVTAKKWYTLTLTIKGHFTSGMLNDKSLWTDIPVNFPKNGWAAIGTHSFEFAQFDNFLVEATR
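Brain-derived Twitcher mouse 145M-Twi cells stably expressing human GALC-G270D or wild-type GALC, treated live, then residual GALC activity read by fluorescence of HMU-b-Gal substrate (0.1 mM final) in citrate-phosphate buffer pH 5.2 with sodium taurocholate. Signal increase indicates enhancement.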
mTORC1 inh: mTORC1 pathway inhibition measured by phospho-rpS6; 0.78% of 44,000 active; Tsc2-/- p53-/- MEF, phospho-rpS6 immunofluorescence/PI, 24 h; AID 493208; Potency, µM (titrated, usually from 38.3 µM), for inactives: at the highest dose activity change, negative = inhibition, most hits filed as inhibitors;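 also: potency is read from the fitted curve at half-maximal effect; plate controls were DMSO for no effect and rapamycin for full effect; nearly all actives have a fitted effect of over 50% in size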
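Compounds act on Tsc2-/-, p53-/- fibroblasts carrying an empty vector for 24 h before fixation and dual staining for phospho-S6 and DNA (propidium iodide). Values are percentages of cells above a rapamycin-defined pS6/PI threshold.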
NLuc sat counter: NanoLuc enzyme inhibition artifact for PMP22 screen; shares compounds with PMP22 txn prim; Secreted NLuc enzyme (filtered S16 cell medium), Nano-Glo luminescence; Potency, µM (titrated, usually from 57.5 µM), for the others: at the highest dose activity change, negative = inhibition, actives largely listed as inhibitors; 4% of 690 active; AID 1508638; also: potency is read from the fitted curve at half-maximal effect; % is scaled to controls: 0 for no effect and ±100 for the full control effect
NLuc Km ctr: counter-screen for PMP22 expression modulators: NanoLuc inhibition at Km. shares compounds with PMP22 txn prim. secreted NLuc enzyme, coelenterazine luminescence, Km conditions. Potency, µM (top dose mostly 57.5 µM), without a hit: top-dose activity change, negative = inhibition, usual class: inhibitors. 5% of 690 active; also: potency is read from the fitted curve at half-maximal effect; % is scaled to controls: 0 for no effect and ±100 for the full control effect
FLuc ctr PMP22: firefly luciferase enzyme inhibition artifact for PMP22 screen; shares compounds with PMP22 txn prim; purified P. pyralis FLuc, luminescence, 10 min; Potency, µM (highest dose often 57.5 µM), for inactives: top-dose activity, negative = inhibition, usual class: inhibitors; 690 tested, under 10 active; also: % of control where 0% means no effect
S16 viab conf: S16 Schwann cell cytotoxicity, confirmatory; shares compounds with PMP22 txn prim; 7% of 690 active; Potency, µM (titrated, usually from 57.5 µM), for inactives: at the top dose activity change, negative = viability loss, most hits filed as cytotoxic; S16 Schwann cells viability, CellTiter-Glo ATP luminescence, 24 h; AID 1508641; also: potency is read from the fitted curve at half-maximal effect; % is scaled to controls: 0 for no effect and ±100 for the full control effect
PMP22 txn conf: PMP22 transcription modulation, confirmatory; shares compounds with PMP22 txn prim; S16 Schwann cells Pmp22-F2sN, dual luciferase, 24 h; Potency, µM (highest dose often 57.5 µM), for the others: at the highest dose activity change, negative = inhibition, hits mostly inhibitors; 22% of 690 active; AID 1508646; active = clear falling dose curves in both reporters; inconclusive = both reporters move, but less clearly or upward; inactive = either reporter flat; the % is the FLuc reporter signal; also: potency is read from the fitted curve at half-maximal effect
PMP22 HiBiT cnf: rat PMP22 protein level modulation, confirmatory; S16 Schwann cells Pmp22-HiBiT, luminescence, 48 h; Potency, µM (titrated, usually from 27.9 µM), for the others: at the highest dose activity change, negative = inhibition, hits mostly inhibitors; AID 1508647; 95 tested, under 10 active; shares compounds with PMP22 txn prim
An asterisk follows results filed as active; i = inactive; ? = inconclusive; / = no result shown. Unless noted, calls follow the shape of the dose curve; as a rule, active = well fitted curve in the direction sought with a large enough effect; inconclusive = small, poorly fitted or top-dose-only effect, or another doubt; inactive = no such curve, though single readings can be large; an effect the other way counts as inactive or inconclusive.

SMILES	S16 F2sN tox	PMP22 txn prim	GALC G270D act	mTORC1 inh	NLuc sat counter	NLuc Km ctr	FLuc ctr PMP22	S16 viab conf	PMP22 txn conf	others
COc1ccccc1C(=O)n1nc(-c2ccccc2)nc1NCc1ccc(Cl)cc1	1%	?	i	-5%	/	/	/	/	/
COc1ccc(-c2nc3ccccc3o2)cc1NC(=O)CSc1ccc(Cl)cc1	0%	?	i	7%	/	/	/	/	/
CCCNC(=O)c1ccc2c(c1)N=C(CCC)c1ccccc1S2	3%	11µM*	i	?	?	9.7µM*	4%	-1%	4.1µM*
CCC(=O)N1CCc2cc(S(=O)(=O)CCC(=O)Nc3ccc(Cl)c(C(F)(F)F)c3)ccc21	-16%	11µM*	i	-12%	-6%	5%	7%	-1%	18µM*	PMP22 HiBiT cnf=?
Cc1cccc(CSc2ncc(Cl)c(C(=O)Nc3nc4ccc(F)cc4s3)n2)c1	-12%	?	i	4%	/	/	/	/	/
COC(=O)C1=C(C)N=C2SCCC(=O)N2C1c1ccc(OCc2ccccc2)c(OC)c1 (stereo not given)	15%	-7%	i	-1%	/	/	/	/	/
COc1ccc(-c2nc3ccccc3o2)cc1NC(=O)c1cccc2c(Cl)cccc12	11%	-5%	i	-1%	/	/	/	/	/
CCOc1ccc(S(=O)(=O)Nc2ccc3oc(C)c(C(=O)OCCOC)c3c2)cc1	1%	?	i	-30%	/	/	/	/	/
COc1ccc(-c2noc(CSc3nnc(C)n3-c3ccc(F)cc3)n2)cc1	-10%	?	i	-5%	?	?	?	-9%	-27%
COCCCn1c(=N)c(C(=O)NC2CCCC2)cc2c(=O)n3cc(C)ccc3nc21	5%	-5%	i	0%	/	/	/	/	/
CCOc1ccccc1NC(=O)c1c(NC(=O)COc2ccccc2)sc2c1CCCCC2	1%	13µM*	i	-4%	0%	3%	-2%	7%	3%
CC1=C(c2ccc(Cl)cc2)S(=O)(=O)NC1=NCc1ccc(C)cc1	18%	2%	i	3%	/	/	/	/	/
CCN(CC)CCNC(=O)c1ccc2c(c1)NC(=O)C(CS(=O)(=O)Cc1cccc(Br)c1)N2 (stereo not given)	9%	?	i	-6%	/	/	/	/	/
CCOc1ccc(Nc2nc3c(S(=O)(=O)c4ccc(CC)cc4)nnn3c3ccc(Cl)cc23)cc1	2%	7.9µM*	i	1%	-15%	4%	-2%	-23%	?
O=C(COCCOCCOCC(=O)Nc1c(I)cc(I)c(C(=O)O)c1I)Nc1c(I)cc(I)c(C(=O)O)c1I	/	/	i	/	/	/	/	/	/
COc1cc2nc(Nc3ccc(C)c(C)c3)nc(N)c2cc1OC	?	?	i	?	/	/	/	/	/
COc1ccc(C)cc1NC(=O)c1cc(S(=O)(=O)N2CCC(C)CC2)ccc1F	10%	?	i	10%	/	/	/	/	/
CC(=O)Nc1ccc2nc3c(=O)n(C)c(=O)n(C)c3nc2c1C	1%	-3%	i	-2%	/	/	/	/	/
CCS(=O)(=O)c1ncc(Cl)c(C(=O)NCc2ccccc2)n1	?	8.4µM*	i	2.6µM*	-7%	-20%	3%	15µM*	6.9µM*
CCN(CC)CCn1c2c(c(SCC(=O)Nc3cccc(C(F)(F)F)c3)nc1=O)CCC2	-16%	16µM*	i	0%	-10%	0%	-1%	-8%	?
CCCC(=O)N(c1ccc2oc(C)c(C(C)=O)c2c1)S(=O)(=O)c1ccc(CC)cc1	?	8.4µM*	i	-13%	-17%	5%	-8%	-25%	?
Cc1ccc(S(=O)(=O)CCC(=O)Nc2ccc(Br)cc2C)cc1	0%	-10%	i	2%	/	/	/	/	/
Cc1[nH]c2ccccc2c1C1(O)C(=O)N(Cc2ccccc2)c2ccc(Br)cc21 (stereo not given)	-9%	16µM*	i	?	-16%	?	-1%	?	?
CCC(C)n1c(=N)c(C(=O)NC2CCCC2)cc2c(=O)n3ccccc3nc21 (stereo not given)	-3%	9.5µM*	10µM*	-2%	-17%	-5%	5%	?	-31%
Cc1ccc(-c2noc(CSc3nnc(C)n3-c3ccc(C)cc3)n2)cc1	?	?	i	-18%	/	/	/	/	/
CCSc1nnc2c(n1)OC(c1ccc(C)cc1)N(C(C)=O)c1ccccc1-2 (stereo not given)	-25%	?	i	-2%	?	-17%	5%	-4%	-7%
CCc1nnc(NC(=O)c2nc(S(=O)(=O)Cc3ccc(C)cc3)ncc2Cl)s1	?	?	i	?	/	/	/	/	/
CC(=O)Nc1cccc(Nc2nc3ccccc3n3c(C)nnc23)c1	-1%	?	i	8%	/	/	/	/	/
Cc1ccc(-n2c3c(cc(C(=O)Nc4ccccc4C(N)=O)c2=O)C(=O)CC(C)(C)C3)cc1	0%	3.4µM*	i	2%	?	-4%	5%	-14%	-32%
